Results filed as inconclusive are left out. The source made the active and inactive calls. Calls come from the whole dose curve; as a rule, active = well fitted activation curve with a large enough effect; inconclusive = small, poorly fitted or top-dose-only effect; inactive = no such curve, though single readings can be large or run the other way.

39 compounds from PubChem BioAssay (NCATS) can be followed below.
% is set by controls: 0 for no effect and ±100 for the full control effect; potency is the fitted concentration of half-maximal effect.

The target in the test is Rap guanine nucleotide exchange factor 4 (Homo sapiens) (UniProt Q8WZA2). The experiment in a line: Confirmatory qHTS for agonist of cAMP-regulated guanine nucleotide exchange factor 4 (EPAC2) (AID 1645884).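 Note: nucleotide exchange releases bodipy-GDP from Rap1 and this lowers its fluorescence; nearly all actives have a fitted effect of over 65% in size.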 The following applies: EPAC2 GEF activity, Rap1B-BODIPY-GDP fluorescence; series mostly up to 154 µM; activation: at the top concentration.
Chain of Rap guanine nucleotide exchange factor 4 (Homo sapiens) (Q8WZA2 whole entry, looked up): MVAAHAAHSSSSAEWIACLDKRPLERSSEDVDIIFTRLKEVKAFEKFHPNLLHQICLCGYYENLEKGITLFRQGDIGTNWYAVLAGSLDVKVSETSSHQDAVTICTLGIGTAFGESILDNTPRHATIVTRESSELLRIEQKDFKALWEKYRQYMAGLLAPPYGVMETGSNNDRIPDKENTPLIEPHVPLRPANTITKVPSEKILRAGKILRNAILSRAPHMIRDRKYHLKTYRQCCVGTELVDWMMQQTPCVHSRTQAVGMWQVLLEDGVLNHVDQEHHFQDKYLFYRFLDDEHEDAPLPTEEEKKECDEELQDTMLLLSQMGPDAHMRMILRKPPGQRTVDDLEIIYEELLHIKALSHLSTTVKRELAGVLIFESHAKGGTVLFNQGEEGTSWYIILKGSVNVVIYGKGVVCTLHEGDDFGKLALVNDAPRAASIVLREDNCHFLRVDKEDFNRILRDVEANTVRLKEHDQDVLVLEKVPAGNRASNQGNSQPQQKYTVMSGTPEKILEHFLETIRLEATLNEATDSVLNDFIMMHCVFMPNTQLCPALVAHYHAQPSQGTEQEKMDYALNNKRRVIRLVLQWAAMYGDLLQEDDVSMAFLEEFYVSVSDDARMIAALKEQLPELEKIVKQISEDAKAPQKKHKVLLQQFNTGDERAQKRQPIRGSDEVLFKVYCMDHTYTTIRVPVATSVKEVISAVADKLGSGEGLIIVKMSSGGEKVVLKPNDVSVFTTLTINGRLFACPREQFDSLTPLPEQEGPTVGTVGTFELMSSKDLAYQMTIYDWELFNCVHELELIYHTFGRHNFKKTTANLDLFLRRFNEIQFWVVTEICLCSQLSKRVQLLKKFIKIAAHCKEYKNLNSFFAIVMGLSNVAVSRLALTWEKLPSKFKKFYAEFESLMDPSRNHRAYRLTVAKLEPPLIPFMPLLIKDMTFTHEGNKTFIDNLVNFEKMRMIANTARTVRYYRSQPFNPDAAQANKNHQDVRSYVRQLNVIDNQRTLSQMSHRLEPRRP
For `CCOC(=O)[C@]12Cc3cc(C)ccc3[C@H]1N(C1CCCCC1)C(=O)c1ccccc12`, the activation was 4.83% [at 17.1 µM, percent relative to cAMP agonist control] (inactive).
Same read-out and setting: under `Cc1c(NS(=O)(=O)c2ccccc2)ccc([N+](=O)[O-])c1Cl` stands -15.5% (inactive); under `CCCSc1nc2ccccc2c(=O)n1-c1ccccc1OC`, -9.92% [at 83.8 µM, percent relative to cAMP agonist control] (inactive).
The same measure, in the same setting: under `CC(Cc1ccc(O)cc1)NCC(O)c1ccc(O)c(O)c1` (centres undefined) stands -2.87% [at 17.1 µM, percent relative to cAMP agonist control] (inactive); under `Cc1c2cnn(CC(=O)N3CCC4(CC3)OCCO4)c(=O)c2c(C)n1Cc1ccc(F)cc1`, -6.75% (inactive).
As for `CCOC(=O)[C@]12Cc3cc(C)ccc3[C@H]1N(Cc1ccccc1)C(=O)c1ccccc12`, the “activation” value was 0% (inactive).
On the same count and under the same terms, under `CCN(CC)c1ccc(N=Cc2c(O)n(CCC3=CCCCC3)c(=O)[nH]c2=O)cc1` stands -140% (inactive); under `O=c1[nH]c(O)c(C=Nc2ccccc2Sc2ccccc2)c(=O)[nH]1`, 9.66% (inactive); under `COc1ccc(C(SCC(NC(=O)OCc2ccccc2)C(=O)O)c2ccc(OC)cc2)cc1` (centres undefined), 0.0815% (inactive).
Take `CCOC(=O)[C@]12Cc3ccsc3[C@H]1N(Cc1ccccc1)C(=O)c1ccccc12`: the “activation” value was 16.9% (inactive).
On the same count and under the same terms, under `O=C1NC(=O)N(c2cccc(Cl)c2)C(=O)/C1=C\c1ccc(Sc2nc3ccccc3[nH]2)o1` stands 5.77% [at 17.1 µM, percent relative to cAMP agonist control] (inactive); under `CCN1C(=O)C(=C/C=C/c2ccco2)C(=O)N(CC)C1=S`, 0% (inactive); under `COC(=O)C1=C(c2cc3ccccc3s2)C[C@@H]2CC[C@H]1N2C(=O)NC1CC1`, 1.42% (inactive).
Still for that read-out and setting: with `Cc1cc(/C=C2\C(=O)NC(=O)N(c3ccc(Cl)cc3)C2=O)c(C)n1-c1sc2c(c1C#N)CCCC2` the figure was 3.87% [at 17.1 µM, percent relative to cAMP agonist control] (inactive); with `COc1cccc(-n2c(/C=C/c3ccc(O)c(O)c3)nc3ccccc3c2=O)c1`, 9.04% [at 17.1 µM, percent relative to cAMP agonist control] (inactive); with `N#CC(C#N)=NNc1ccc(S(N)(=O)=O)cc1`, 3.48% [at 17.1 µM, percent relative to cAMP agonist control] (inactive).
The same measure, in the same setting: with `Cc1ccc(N2C(=O)NC(=O)/C(=C\c3cc(C)n(-c4sc5c(c4C#N)CCCC5)c3C)C2=O)cc1` the figure was -31.6% (inactive); with `Cc1ccc(N2C(=O)NC(=O)/C(=C\C=C\c3ccco3)C2=O)cc1`, 0.949% (inactive); with `Cc1ccc(CN2CCCN(Cc3ccccc3C)S2(=O)=O)cc1`, 12% (inactive).
As for `O=C1NC(=S)N(c2ccccc2)C(=O)/C1=C/c1ccco1`, the “activation” value was -21.7% (inactive).
For the compound `Cc1cc(OC(C)C(=O)N[C@H](C(=O)O)c2ccccc2)c2c3c(c(=O)oc2c1)CCC3` (some centres undefined), the “activation” value is 0.11% (inactive).
The same measure, in the same setting: with `CCOC(=O)[C@]12Cc3cc(OC)ccc3[C@H]1N(Cc1ccccc1)C(=O)c1cc(F)c(F)cc12` the figure was 0.399% (inactive).
Same read-out and setting: under `COC(=O)c1cn(Cc2ccc(F)cc2)c2ccccc12` stands 21.3% (inactive); under `CCCCn1c(NS(=O)(=O)c2ccc(C)cc2)c(C(=O)OCC)c2nc3ccccc3nc21`, -34.8% (inactive).
On the same count and under the same terms, under `O=C1NC(=O)N(Cc2ccccc2)C(=O)/C1=C/C=C/c1ccco1` stands 4.26% [at 17.1 µM, percent relative to cAMP agonist control] (inactive); under `O=C(O)CC1OCC=C2CN3CCC45C6=CC(=O)C(=O)C([N+](=O)[O-])=C6NC4C1C2CC35` (centres undefined), 6.24% (inactive); under `COc1ccc(-n2c(O)c(/C=C3\C=Nc4ccc(Br)cc43)c(=O)[nH]c2=O)c(OC)c1`, -5.9% (inactive).
Consider `Cc1ccc(C)c(Cn2c(C(=O)O)c(C=O)c3ccccc32)c1`, for which the activation was 10% [at 17.1 µM, percent relative to cAMP agonist control] (inactive).
Consider `O=C1NCN(c2ccccc2)C12CCN(C(c1cc3ccccc3o1)c1nnnn1C1CCCC1)CC2` (centres undefined), for which the activation was 13.1% [at 17.1 µM, percent relative to cAMP agonist control] (inactive).
Same read-out and setting: under `CCCNC(=O)N1[C@H]2CC[C@@H]1C(C(=O)OC)=C(c1ccc(F)cc1OCc1ccccc1)C2` stands -14.7% (inactive).
Same read-out and setting: with `Nc1c(C(=O)Nc2ccc(Br)cc2F)sc2nc3c(cc12)N1CCC3CC1` the figure was 0.502% [at 83.8 µM, percent relative to cAMP agonist control] (inactive).
As to `CCOC(=O)c1cc(CC)sc1/N=C/c1c(O)[nH]c(=S)[nH]c1=O`, the Potency is 100 µM (active).
With `CCOC(=O)[C@]12Cc3cc(Cl)ccc3[C@H]1N(C1CCCCC1)C(=O)c1ccccc12`, the “activation” value is 20.5% (inactive).
On the same count and under the same terms, under `CCOC(=O)[C@]12Cc3ccccc3[C@H]1N(C1CCCCC1)C(=O)c1cc(OC)ccc12` stands 9.79% (inactive); under `CCOC(=O)[C@]12Cc3ccc(C)cc3[C@H]1N(C1CCCCC1)C(=O)c1cc(OC)ccc12`, -2.89% (inactive).
For `COC(=O)c1cn(C(=O)c2cccc3ccccc23)c2ccccc12`, the “activation” value is 12.7% (inactive).
On the same count and under the same terms, with `COCCCn1c(N)c(C(=O)NCCC(C)C)c2nc3ccccc3nc21` the figure was 8.34% [at 17.1 µM, percent relative to cAMP agonist control] (inactive); with `Oc1c(Cl)cccc1Cc1cc(Cl)cc(Cl)c1O`, -15.4% (inactive); with `CN(C)CC(C(=O)Cc1ccccc1)c1ccccc1` (centres undefined), 4.26% (inactive).
